Test results taken from PubChem BioAssay (EPA / NIEHS).
Calls of active or inactive are those of the source. How the source made its calls: active means hit-call score of the fitted dose curve at least 0.9, where 1 is the maximum; inactive means score below 0.9.

Columns and labels:
[1] = read-out: Interleukin-8 (IL8), CXCL8 (gene 3576); experiment: BSK_3C_IL8: BioMAP Diversity Plus: 3C Assay for Interleukin-8 (IL8) Biomarker Activity (AID 2283020); settings: primary human endothelial cells (HUVEC); actives raise or lower the signal
Method in brief: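 Primary human umbilical vein endothelial cells (3C system) were exposed to test chemical for 24 h, then IL-8 was quantified by ELISA. Responses were fitted bidirectionally against DMSO vehicle as baseline.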

[2] = read-out: Monokine induced gamma interferon (MIG), CXCL9 (gene 4283); experiment: BSK_3C_MIG: BioMAP Diversity Plus: 3C Assay for Monokine induced gamma interferon (MIG) Biomarker Activity (AID 2283021); settings: primary human endothelial cells (HUVEC); actives raise or lower the signal;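 on AC50: MIG protein level measured by immunoassay in the treated endothelial cultures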
Method in brief: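 Primary human umbilical vein endothelial cells in the 3C system were exposed to chemical for 24 h, after which MIG was quantified by ELISA. Activity was fitted bidirectionally against DMSO as negative control and baseline.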

[3] = BSK_3C_SRB: Viability Assessment in the BioMAP Diversity Plus: 3C Assay (AID 2283023); settings: primary human endothelial cells (HUVEC);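 further: cells read 24 h after compound dosing; fitted both ways against DMSO so a hit may be signal rise or drop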
Method in brief: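 Absorbance at 560 nm of sulforhodamine B-stained (0.1%) total protein served as a cytotoxicity readout in human umbilical vein endothelial cells, 24 h after chemical treatment. Signal was fitted bidirectionally relative to DMSO.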

[4] = read-out: Matrix Metallopeptidase 1 (MMP1), MMP1 (gene 4312); experiment: BSK_BE3C_MMP1: BioMAP Diversity Plus: BE3C Assay for Matrix Metallopeptidase 1 (MMP1) Biomarker Activity (AID 2283024); settings: primary human bronchial epithelial cells; actives raise or lower the signal
Method in brief: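 Primary human bronchial epithelial cells were dosed with test chemicals, and MMP1 levels were measured by ELISA 24 h later. Data were fitted bidirectionally against DMSO as the negative control and activity baseline.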

[5] = BSK_3C_Vis: BioMAP Diversity Plus: 3C Assay for Morphology Visualization (AID 2283025); settings: primary human endothelial cells (HUVEC);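 further: fitted both ways so gain or loss versus DMSO counts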
Method in brief: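 Human umbilical vein endothelial cells in the 3C system were imaged by light microscopy 24 h after chemical dosing to record cell morphology. Activity was fitted bidirectionally against DMSO as negative control and baseline; the endpoint serves as a background control.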

[6] = read-out: Pselectin, SELP (gene 6403); experiment: BSK_4H_Pselectin: BioMAP Diversity Plus: 4H Assay for Pselectin Biomarker Activity (AID 2283026); settings: primary human endothelial cells (HUVEC); actives raise or lower the signal
Method in brief: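 Primary human umbilical vein endothelial cells were exposed to test chemical for 24 h, then cell-surface P-selectin was quantified by ELISA. Activity was fitted bidirectionally against DMSO as negative control and baseline.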

[7] = BSK_4H_SRB: Viability Assessment in the BioMAP Diversity Plus: 4H Assay (AID 2283027); settings: primary human endothelial cells (HUVEC);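 further: cells exposed to compound for 24 h before staining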;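 on AC50: curves fitted both ways versus DMSO so AC50 may be loss or gain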
Method in brief: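 Absorbance at 560 nm of SRB-stained total protein served as the viability read-out in confluent primary human umbilical vein endothelium 24 h after chemical treatment. Curves were fitted bidirectionally against DMSO as negative control.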

[8] = read-out: Thrombomodulin, THBD (gene 7056); experiment: BSK_3C_Thrombomodulin: BioMAP Diversity Plus: 3C Assay for Thrombomodulin Biomarker Activity (AID 2283029); settings: primary human endothelial cells (HUVEC); actives raise or lower the signal
Method in brief: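 Primary human umbilical vein endothelial cells (3C system) were exposed to chemical for 24 h, then thrombomodulin levels were measured by ELISA. Activity was fitted bidirectionally against the DMSO negative control as baseline.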

[9] = BSK_BE3C_SRB: Viability Assessment in the BioMAP Diversity Plus: BE3C Assay (AID 2283028); settings: primary human bronchial epithelial cells;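 on AC50: fitted both ways so AC50 may mark signal gain or loss versus DMSO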
Method in brief: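 Cells (human bronchial epithelial, primary) are treated with chemicals, and after 24 h the parallel cultures are fixed in 10% TCA. These are then stained with 0.1% SRB and read at 560 nm. Gain or loss of signal is fitted relative to DMSO.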

## Cc1ccc(N=CN(C)C=Nc2ccc(C)cc2C)c(C)c1
[1]
  AC50: 31.6 µM (active)
[2]
  AC50: 34.5 µM (active)
[3]
  AC50: 32.4 µM (active)
[4]
  outcome: inactive
[5]
  AC50: 16.3 µM (active)
[6]
  AC50: 30 µM (active)
[7]
  AC50: 32.3 µM (active)
[8]
  AC50: 20 µM (active)

## N#Cc1c[nH]cc1-c1cccc2c1OC(F)(F)O2
[1]
  AC50: 8.82 µM (active)
[2]
  outcome: inactive
[3]
  AC50: 11.6 µM (active)
[4]
  outcome: inactive
[5]
  AC50: 11.2 µM (active)
[6]
  AC50: 11.7 µM (active)
[7]
  AC50: 6.27 µM (active)
[8]
  outcome: inactive

## N#Cc1c(Cl)cccc1Cl
[1]
  outcome: inactive
[2]
  outcome: inactive
[3]
  outcome: inactive
[4]
  outcome: inactive
[5]
  outcome: inactive
[6]
  outcome: inactive
[7]
  outcome: inactive
[8]
  outcome: inactive

## C=CCOC(=O)C(C)(C)OC(=O)c1cc(-n2c(=O)cc(C(F)(F)F)n(C)c2=O)ccc1Cl
[1]
  outcome: inactive
[2]
  outcome: inactive
[3]
  outcome: inactive
[4]
  outcome: inactive
[5]
  outcome: inactive
[6]
  outcome: inactive
[7]
  outcome: inactive
[8]
  outcome: inactive

## CC(C)=CC1C(C(=O)OCc2coc(Cc3ccccc3)c2)C1(C)C (configuration not stated)
[1]
  AC50: 9.03 µM (active)
[2]
  outcome: inactive
[3]
  AC50: 13.7 µM (active)
[4]
  outcome: inactive
[5]
  AC50: 9.8 µM (active)
[6]
  outcome: inactive
[7]
  outcome: inactive
[8]
  outcome: inactive

## Cc1cc(C)nc(Nc2ccccc2)n1
[1]
  outcome: inactive
[2]
  outcome: inactive
[3]
  outcome: inactive
[4]
  outcome: inactive
[5]
  outcome: inactive
[6]
  outcome: inactive
[7]
  outcome: inactive
[9]
  outcome: inactive
[8]
  outcome: inactive

## CC(C)Oc1cccc(NC(=O)c2ccccc2C(F)(F)F)c1
[1]
  outcome: inactive
[2]
  outcome: inactive
[3]
  AC50: 11.6 µM (active)
[4]
  outcome: inactive
[5]
  outcome: inactive
[6]
  outcome: inactive
[7]
  outcome: inactive
[8]
  outcome: inactive

## N#CN=C1SCCN1Cc1ccc(Cl)nc1
[1]
  outcome: inactive
[2]
  outcome: inactive
[3]
  outcome: inactive
[4]
  outcome: inactive
[5]
  outcome: inactive
[6]
  outcome: inactive
[7]
  outcome: inactive
[9]
  outcome: inactive
[8]
  outcome: inactive

## C=C(C)CN(CC)c1c([N+](=O)[O-])cc(C(F)(F)F)cc1[N+](=O)[O-]
[1]
  outcome: inactive
[2]
  outcome: inactive
[3]
  AC50: 30 µM (active)
[4]
  outcome: inactive
[5]
  AC50: 20 µM (active)
[6]
  outcome: inactive
[7]
  outcome: inactive
[8]
  outcome: inactive

## CCSC(=O)N1CCCCCC1
[1]
  outcome: inactive
[2]
  outcome: inactive
[3]
  outcome: inactive
[4]
  outcome: inactive
[5]
  outcome: inactive
[6]
  outcome: inactive
[7]
  outcome: inactive
[9]
  outcome: inactive
[8]
  outcome: inactive

## Cc1nc(N(C)C)nc(OC(=O)N(C)C)c1C
[1]
  outcome: inactive
[2]
  outcome: inactive
[3]
  outcome: inactive
[4]
  outcome: inactive
[5]
  outcome: inactive
[6]
  outcome: inactive
[7]
  outcome: inactive
[8]
  outcome: inactive

## Cc1cnc(C2=NC(C)(C(C)C)C(=O)N2)c(C(=O)O)c1 (configuration not stated)
[1]
  outcome: inactive
[2]
  outcome: inactive
[3]
  outcome: inactive
[4]
  outcome: inactive
[5]
  outcome: inactive
[6]
  outcome: inactive
[7]
  outcome: inactive
[8]
  outcome: inactive

## CC(C)N1C(=O)N(c2ccccc2)CSC1=NC(C)(C)C
[1]
  AC50: 25.4 µM (active)
[2]
  outcome: inactive
[3]
  AC50: 27.2 µM (active)
[4]
  AC50: 25.8 µM (active)
[5]
  AC50: 16.3 µM (active)
[6]
  AC50: 31.2 µM (active)
[7]
  AC50: 31.2 µM (active)
[9]
  AC50: 27.8 µM (active)
[8]
  outcome: inactive

## CCOC(=O)C(C)OC(=O)c1cc(Oc2ccc(C(F)(F)F)cc2Cl)ccc1[N+](=O)[O-] (configuration not stated)
[1]
  outcome: inactive
[2]
  outcome: inactive
[3]
  AC50: 13.3 µM (active)
[4]
  outcome: inactive
[5]
  outcome: inactive
[6]
  outcome: inactive
[7]
  AC50: 13.1 µM (active)
[8]
  outcome: inactive

## COc1cc(OC)nc(NC(=O)NS(=O)(=O)c2ncccc2OCC(F)(F)F)n1
[1]
  outcome: inactive
[2]
  outcome: inactive
[3]
  outcome: inactive
[4]
  outcome: inactive
[5]
  outcome: inactive
[6]
  outcome: inactive
[7]
  outcome: inactive
[8]
  outcome: inactive

## CC(C)C1(C)N=C(c2ncccc2C(=O)O)NC1=O (configuration not stated)
[1]
  outcome: inactive
[2]
  outcome: inactive
[3]
  outcome: inactive
[4]
  outcome: inactive
[5]
  outcome: inactive
[6]
  outcome: inactive
[7]
  AC50: 0.454 µM (active)
[8]
  outcome: inactive

## Nc1cnn(-c2ccccc2)c(=O)c1Cl
[1]
  outcome: inactive
[2]
  outcome: inactive
[3]
  outcome: inactive
[4]
  outcome: inactive
[5]
  AC50: 39 µM (active)
[6]
  outcome: inactive
[7]
  outcome: inactive
[8]
  outcome: inactive

## COC(=O)NS(=O)(=O)c1ccc(N)cc1
[1]
  outcome: inactive
[2]
  outcome: inactive
[3]
  outcome: inactive
[4]
  outcome: inactive
[5]
  outcome: inactive
[6]
  outcome: inactive
[7]
  outcome: inactive
[8]
  outcome: inactive

## CCNC(=O)NC(=O)C(C#N)=NOC
[1]
  outcome: inactive
[2]
  outcome: inactive
[3]
  outcome: inactive
[4]
  outcome: inactive
[5]
  outcome: inactive
[6]
  outcome: inactive
[7]
  outcome: inactive
[8]
  outcome: inactive

## CC(C)NC(=O)N1CC(=O)N(c2cc(Cl)cc(Cl)c2)C1=O
[1]
  outcome: inactive
[2]
  outcome: inactive
[3]
  outcome: inactive
[4]
  outcome: inactive
[5]
  outcome: inactive
[6]
  outcome: inactive
[7]
  outcome: inactive
[8]
  outcome: inactive

## COc1cc(Cl)c(OC)cc1Cl
[1]
  outcome: inactive
[2]
  outcome: inactive
[3]
  outcome: inactive
[4]
  outcome: inactive
[5]
  outcome: inactive
[6]
  outcome: inactive
[7]
  AC50: 3.09 µM (active)
[8]
  outcome: inactive

## CCCN(CC)CC1COC2(CCC(C(C)(C)C)CC2)O1 (configuration not stated)
[1]
  outcome: inactive
[2]
  outcome: inactive
[3]
  outcome: inactive
[4]
  outcome: inactive
[5]
  outcome: inactive
[6]
  outcome: inactive
[7]
  outcome: inactive
[9]
  outcome: inactive
[8]
  outcome: inactive

## CO/N=C(/C1=NOCCO1)c1ccccc1Oc1ncnc(Oc2ccccc2Cl)c1F
[1]
  AC50: 20 µM (active)
[2]
  outcome: inactive
[3]
  AC50: 13.4 µM (active)
[4]
  outcome: inactive
[5]
  AC50: 20 µM (active)
[6]
  outcome: inactive
[7]
  AC50: 8.6 µM (active)
[8]
  outcome: inactive

## CCOP(=O)(OCC)Oc1nc(Cl)c(Cl)cc1Cl
[1]
  AC50: 20 µM (active)
[2]
  outcome: inactive
[3]
  AC50: 28.8 µM (active)
[4]
  outcome: inactive
[5]
  AC50: 16.3 µM (active)
[6]
  AC50: 18.5 µM (active)
[7]
  AC50: 12.4 µM (active)
[8]
  outcome: inactive

## CC1(C)C(C=C(Cl)Cl)C1C(=O)OC(C#N)c1cccc(Oc2ccccc2)c1 (configuration not stated)
[1]
  outcome: inactive
[2]
  outcome: inactive
[3]
  AC50: 8.06 µM (active)
[4]
  outcome: inactive
[5]
  outcome: inactive
[6]
  outcome: inactive
[7]
  AC50: 14 µM (active)
[8]
  outcome: inactive

## CCCCOCN(C(=O)CCl)c1c(CC)cccc1CC
[1]
  AC50: 34.5 µM (active)
[2]
  AC50: 32.9 µM (active)
[3]
  AC50: 28.5 µM (active)
[4]
  AC50: 33.2 µM (active)
[5]
  AC50: 29.4 µM (active)
[6]
  AC50: 21.9 µM (active)
[7]
  AC50: 28.2 µM (active)
[8]
  AC50: 8.66 µM (active)

## CN=C=S
[1]
  outcome: inactive
[2]
  outcome: inactive
[3]
  outcome: inactive
[4]
  outcome: inactive
[5]
  outcome: inactive
[6]
  outcome: inactive
[7]
  outcome: inactive
[8]
  outcome: inactive

## CCNP(=S)(OC)O/C(C)=C/C(=O)OC(C)C (configuration not stated)
[1]
  outcome: inactive
[2]
  outcome: inactive
[3]
  outcome: inactive
[4]
  outcome: inactive
[5]
  outcome: inactive
[6]
  outcome: inactive
[7]
  outcome: inactive
[9]
  outcome: inactive
[8]
  outcome: inactive

## COP(=O)(OC)O/C(C)=C/C(=O)N(C)C
[1]
  outcome: inactive
[2]
  outcome: inactive
[3]
  outcome: inactive
[4]
  outcome: inactive
[5]
  outcome: inactive
[6]
  outcome: inactive
[7]
  outcome: inactive
[9]
  outcome: inactive
[8]
  outcome: inactive

## CCCC(=NOCC)C1=C(O)CC(CC(C)SCC)CC1=O (configuration not stated)
[1]
  outcome: inactive
[2]
  outcome: inactive
[3]
  outcome: inactive
[4]
  outcome: inactive
[5]
  AC50: 39 µM (active)
[6]
  outcome: inactive
[7]
  outcome: inactive
[8]
  outcome: inactive
